# Measurements as given in PubChem BioAssay AID504558 (Broad Institute, 2011).
# Among all 350,000 compounds or so, about 2,400 (0.69%) were called active. This is one part of a sample in which actives are shown more often than they occur. A number with no mark means an inactive call. No stated cut-off is given here; in the data, active means inhibition above about 41%; inconclusive means no clear call, values can overlap the other calls; inactive means below that.
# Experiment: EBV LMP1-driven NF-kappaB luciferase reporter inhibitors, primary screen, cell-based, luminescence, single point (AID 504558);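 further: 0% = neutral control wells and 100% = reference inhibitor control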
# Details: LMP1-induced NF-kappaB luciferase reporter cells, at 12.5 µM, active compounds read high
row,Structure (SMILES),inhibition
1,S=C(Nc1cccnc1)Nc1ccccn1,-5.41%
2,COc1ccccc1C(=O)Nc1cccc(C(=O)N2CCOCC2)c1,-6.8%
3,CCCc1ccc(S(=O)(=O)N2CCN(C(=O)c3cc(C)on3)CC2)cc1,-4.88%
4,Cc1c(Cl)cnc(NC(=O)COC(=O)C2CCCC2)c1Cl,-6.23%
5,Cc1cccn2c(=O)c3cc(C(=O)NC4CCCCC4)sc3nc12,-2.71%
6,CCN(CC)c1ccc(NC(=O)c2ccc(Cl)nc2)cc1,2.91%
7,NC(=O)C1(Nc2ccc([N+](=O)[O-])cc2)CCCC1,58.8% (active)
8,COc1ccc(C2=Nc3cc(C)ccc3OC2)cc1,91.3% (active)
9,COc1ccc(NS(=O)(=O)c2ccc(NC(=S)NC(=O)/C=C/c3ccc(C)cc3)cc2)nn1,-1.1%
10,Cc1cc(Nc2ccc(Br)cc2)nc2ccccc12,-19.5%
11,O=C(Nc1ccc(N2CCN(C(=O)C3CC3)CC2)cc1)c1cccs1,4.6%
12,O=C(c1cc(-c2cccc(O)c2)on1)N1CCc2ccccc2C1,-0.0205%
13,CCOc1cccc(/C=C/c2ccc3ccccc3n2)c1OC(C)=O,17.6%
14,CCN1C(=O)[C@H]2[C@@H](c3ccc(C(F)(F)F)cc3)N[C@]3(CCCN(Cc4ccc(Br)cc4)C3=O)[C@H]2C1=O,33.7%
15,OCCCNc1nccc(-c2cc(Nc3cccc(Cl)c3)ncn2)n1,88.6% (active)
16,COCC(=O)N(C)C[C@H]1Oc2cc(Br)ccc2S(=O)(=O)N([C@H](C)CO)C[C@H]1C,0.42%
17,COc1ccc(OC(C)C(=O)Nc2cccnc2)cc1 (stereo not given),-0.732%
18,Cc1cccc(C(=O)OCC(=O)Nc2sccc2C(N)=O)c1C,-0.574%
19,C[C@@H]1CN([C@H](C)CO)C(=O)CCCn2nncc2CO[C@@H]1CN(C)C(=O)OCc1ccccc1,3.33%
20,O=C(c1cc(-c2ccc(O)cc2)on1)N1CCCc2ccccc21,83.9% (active)

row,Structure (SMILES),inhibition
1,CC(=O)N1c2ccc(S(=O)(=O)N3CCC(C(=O)N4CCN(c5ccccc5)CC4)CC3)cc2CC1C (stereo not given),4.09%
2,O=C(Nc1ccc(N2CCN(C(=O)c3cccs3)CC2)cc1)c1cccnc1Cl,6.16%
3,O=C(CCn1ccc([N+](=O)[O-])n1)Nc1nccs1,-2.16%
4,Nc1cccc(OCCCCCOc2cccc(N)c2)c1,-19.1%
5,COc1ccccc1OCCCC(=O)Nc1ccc2c(c1)OCCO2,-0.694%
6,C[C@H]1NS(=O)(=O)c2cc(Cl)ccc2O[C@@H]1c1ccccc1,-0.001%
7,O=C(C[n+]1ccccc1)N/N=C/c1ccc(O)cc1,45.7% (active)
8,Cc1ccc(C(=O)Nc2sc(Cc3ccc4c(c3)OCO4)c(C)c2C(N)=O)cc1,81% (active)
9,C[C@H](CO)N1C[C@H](C)[C@H](CN(C)C(=O)c2ccncc2)OCc2ccccc2-c2c(n(C)c3ccccc23)C1=O,2.77%
10,CCN(Cc1ccncc1)C(=S)Nc1ccccc1C,0.031%
11,Cc1cccc(Nc2nc(NCCO)nc(N3CCCC3)n2)c1,7.29%
12,Cc1ccc(CCNC(=O)CN2C(=O)CSc3ccc(S(=O)(=O)N4CCOCC4)cc32)cc1,-9.19%
13,O=C1c2ccccc2C(O)N1Cc1ccccc1 (stereo not given),49.7% (active)
14,COc1ccc(C(=O)N/N=C(\C)CC(=O)Nc2ccc(Cl)cn2)cc1,-1.25%
15,NS(=O)(=O)c1cccc(NC(=O)CN2CCCc3ccccc32)c1,-3.3%
16,COC(=O)c1[nH]c2cccc(C)c2c1NC(=O)CN1CCCc2ccccc21,87.4% (active)
17,Cc1ccc(Cc2c(-c3ccc(C)cc3)nc3c4ccccc4ccn23)cc1,-19.4%
18,O=C(C1=C[C@H](c2coc3ccccc3c2=O)C[C@H](OCc2ccc(CO)cc2)O1)N1CCN(Cc2ccccc2)CC1,72.5% (active)
19,COc1ccc(Nc2ncnc3ccc(Br)cc23)c(OC)c1,69.1% (active)
20,O=C(O)CCCCCNc1ncnc2ccc(Br)cc12,3.15%

row,Structure (SMILES),inhibition
1,Cc1cc(C)n(-c2c(F)c(F)c(COC(=O)c3ccccc3)c(F)c2F)n1,-9.15%
2,CCOC(=O)c1[nH]c2ccccc2c1N=C(C)N(CC)CC,0.352%
3,O=C(Nc1ccc2c(c1)[C@@H]1C[C@@H](CC(=O)N3CCCCC3)O[C@@H](CO)[C@@H]1O2)NC1CCCCC1,1.38%
4,Cc1ccc(-c2nnn(CC(=O)N(CCO)C(C(=O)NC(C)(C)C)c3ccncc3)n2)cc1 (stereo not given),-24.9%
5,CN1OC[C@@H]2CN[C@H](c3ccc(-c4ccccc4)cc3)C[C@@H]21,-14.4%
6,CSc1nc(-c2ccccc2)nc(C(Cl)Cl)n1,85.7% (active)
7,CCCc1cc(=O)oc2c(C)c(O)c(CN3CCCCC3)cc12,5.86%
8,CNC(=O)C[C@H]1C(=O)N(c2ccc(OC)cc2)C[C@@H]1Cc1ccccc1,-2.06%
9,COc1ncnc2c1ncn2CCCNCCN1CCOCC1,-1.37%
10,COCCCn1c(C(=O)NC2CCCCC2)cc2c(=O)n3cccc(C)c3nc21,1.22%
11,C[C@H]1CN([C@@H](C)CO)C(=O)c2cc(-c3ccccc3F)cnc2O[C@H]1CN(C)C(=O)C1CCOCC1,-4.67%
12,COc1cccc(NC(=O)N(C)C[C@@H]2Oc3ncc(Br)cc3C(=O)N([C@@H](C)CO)C[C@H]2C)c1,1.17%
13,Cc1nc(N)nc(SCc2ccc([N+](=O)[O-])cc2)c1N,50.3% (active)
14,COc1ccc(S(=O)(=O)N2CCC(C(=O)NCCC(=O)NCCc3cccc(F)c3)CC2)cc1,6.77%
15,COc1ccc(CN2C(=O)C(CC(=O)NC3CCCCC3)CC(C(=O)N3CCOCC3)=C2C)cc1 (stereo not given),1.44%
16,COc1ccc(-c2cc(C(=O)N/N=C/c3cccnc3)c3ccccc3n2)c(OC)c1,1.36%
17,COc1cccc2c1C(=O)c1c(O)c3c(c(O)c1C2=O)CC(O)(C(C)=NNC(=O)c1ccc(Cl)c(Cl)c1)CC3OC1CC(N)C(O)C(C)O1 (stereo not given),70% (active)
18,NC1=CC(=O)C(=O)c2cccnc21,12.1%
19,Cn1nccc1C(=O)NC1CCCc2c1cnn2-c1ccccc1F (stereo not given),28.4%
20,Cc1cccc(NC(=O)c2nc(S(=O)(=O)Cc3ccccc3)ncc2Cl)c1,19.5%
